Measured values as given in PubChem BioAssay (NCATS).
Records with an inconclusive call do not appear. A call without a number means that no potency is given here. Calls of active or inactive are those of the source. Unless noted, calls come from the whole dose curve; as a rule, active = well fitted curve in the direction sought with a large enough effect; inconclusive = small, poorly fitted or top-dose-only effect, or another doubt; inactive = no such curve, though single readings can be large; an effect the other way counts as inactive or inconclusive.

Assays:
[1] = KB-8-5-11 P-gp reporter qHTS against the NCATS DSHEA and TCM libraries (AID 1919977)
Outline: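 P-gp-overexpressing KB-8-5-11 cells were screened in colchicine-free medium at 500 cells/well, as a titration series. Cells were exposed for 72 h at 37C. Viability was read by CellTiter-Glo luminescence after 30 min at room temperature.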

[2] = Quantitative High-Throughput drug screen in 47 multiple myeloma cell lines against the NCATS MIPE library collection: RPMI8226_ATCC cell viability assay (AID 1919871); note: nearly all actives have a fitted effect of over 30% in size; note: potency is the fitted concentration of half-maximal effect
Outline: (§1)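 qHTS format: cells plated (500/well), pin-dosed with MIPE 4.0 compounds, kept 48 h at 37 °C. Readout was CellTiter-Glo luminescence, median RLU.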

[3] = Quantitative High-Throughput drug screen in 47 multiple myeloma cell lines against the NCATS MIPE library collection: OPM2_DSMZ cell viability assay (AID 1919872); note: nearly all actives have a fitted effect of over 30% in size
Outline: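 We plated 500 myeloma cells per well, pinned in MIPE 4.0 compounds, and incubated for 48 hours at 37C. ATP was then quantified with CellTiter-Glo, with DMSO and media-only wells defining 100% and 0%.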

[4] = Quantitative High-Throughput drug screen in 47 multiple myeloma cell lines against the NCATS MIPE library collection: KMS11_JCRBsus cell viability assay (AID 1919873); note: nearly all actives have a fitted effect of over 50% in size; note: potency is the fitted concentration of half-maximal effect
Outline: as §1

[5] = Quantitative High-Throughput drug screen in 47 multiple myeloma cell lines against the NCATS MIPE library collection: KMS28BM_JCRB cell viability assay (AID 1919874); note: nearly all actives have a fitted effect of over 35% in size
Outline: as §1

[6] = qHTS drug screen for cell cycle checkpoint inhibitors in PARPi-resistant BRCA-mutant ovarian cancer cell lines. (AID 1963452; calls by dose curve); details: PEO1/OlaR viability, CellTiter-Glo luminescence, 96 h, stronger effect = lower value
Outline: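 PEO1, PEO4 and PEO1/OlaR ovarian cancer cells, 600 per well, exposed 96 h at 37C to a dilution series. Viability read by CellTiter-Glo luminescence, normalized to DMSO and empty wells; activity summarized as Z-AUC.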

[7] = qHTS for identification of novel therapeutic agents for treatment of microphthalmiaassociated transcription factor (MiT) renal cell carcinoma (RCC) (AID 1963991); details: CellTiter-Glo, 48 h, stronger effect = lower value
Outline: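 Viability of three TFE3-fusion renal carcinoma lines measured by CellTiter-Glo after 48 h treatment with each of 1912 compounds at 11 concentrations. Responses scaled between DMSO (100%) and empty wells (0%) before curve fitting.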

[8] = qHTS profiling for inhibitors of Plasmodium falciparum proliferation (AID 504749); note: nearly all actives have a fitted effect of over 60% in size; details: P. falciparum in erythrocytes, SYBR Green DNA, 72 h, at 28.7 µM (top of the series)
Outline: (§2)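 Quantitative HTS: compounds pinned into medium, infected erythrocytes added (0.3% parasitemia, 2.5% hematocrit), 72 h culture at 37 C under 5% CO2. Saponin/Triton lysis with SYBR Green I, overnight RT, then fluorescence read.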

3D7 = assay: as above; details: P. falciparum in erythrocytes, SYBR Green DNA, 72 h; series mostly up to 28.7 µM
Outline: as §2

7G8 = assay: as above; details: P. falciparum in erythrocytes, SYBR Green DNA, 72 h; series mostly up to 28.7 µM
Outline: as §2

AA1029 = assay: as above; details: P. falciparum in erythrocytes, SYBR Green DNA, 72 h; series mostly up to 28.7 µM
Outline: as §2

AS120 = assay: as above; details: P. falciparum in erythrocytes, SYBR Green DNA, 72 h; series mostly up to 28.7 µM
Outline: as §2

ATS189 = assay: as above; details: P. falciparum in erythrocytes, SYBR Green DNA, 72 h; series mostly up to 28.7 µM
Outline: as §2

ATS95 = assay: as above; details: P. falciparum in erythrocytes, SYBR Green DNA, 72 h; series mostly up to 28.7 µM
Outline: as §2

C2A = assay: as above; details: P. falciparum in erythrocytes, SYBR Green DNA, 72 h; series mostly up to 28.7 µM
Outline: as §2

[9] = measured here: PEO1 parental Z-AUC
[10] = TFE3-RCC UOK109 viability, measured here: UOK109 Z-AUC
[11] = TFE3-RCC viability, measured here: UOK124 Z-AUC
[12] = TFE3-RCC viability, measured here: UOK145 Z-AUC

## O=C(O)CCCC[C@@H]1SC[C@@H]2NC(=O)N[C@@H]21
[1]
  outcome: inactive

## C[C@]12CC[C@@H]3c4ccc(OC(=O)N(CCCl)CCCl)cc4CC[C@H]3[C@@H]1CC[C@@H]2OP(=O)(O)O
[2]
  Potency: inactive
[3]
  outcome: inactive
[4]
  Potency: inactive
[5]
  outcome: inactive
[6]
  Z-AUC: 0.291 (inactive)
[6]; [9]
  Z-AUC: 1.75
[6]; measured here: PEO4 Z-AUC
  Z-AUC: 1.95

## O=P1(N(CCCl)CCCl)NCCCO1 (stereo unspecified)
[3]
  outcome: inactive
[6]
  Z-AUC: 1.32 (inactive)
[6]; [9]
  Z-AUC: 1.49
[6]; measured here: PEO4 Z-AUC
  Z-AUC: 1.45
[7]; [10]
  z-score: 0.655
[7]; [11]
  z-score: 0.953
[7]; [12]
  z-score: 1.4
[8]; parasite line A
  activity, negative = inhibition: 11.3% (inactive)
[8]; parasite line B
  activity, negative = inhibition: 6.9% (inactive)
3D7
  Potency: inactive
7G8
  Potency: inactive
AA1029
  Potency: inactive
AS120
  Potency: inactive
ATS189
  Potency: inactive
ATS95
  Potency: inactive
C2A
  Potency: inactive

## CC(NC(C)(C)C)C(=O)c1cccc(Cl)c1 (stereo unspecified)
[2]
  Potency: 20.9 µM (active)
[3]
  outcome: inactive
[5]
  outcome: inactive
[6]
  Z-AUC: -0.176 (inactive)
[6]; [9]
  Z-AUC: 0.0369
[6]; measured here: PEO4 Z-AUC
  Z-AUC: 1.02
[7]; [10]
  z-score: 0.679
[7]; [11]
  z-score: 0.615
[7]; [12]
  z-score: 0.622

## CC(C)C[C@H](CN)CC(=O)O
[2]
  Potency: inactive
[3]
  outcome: inactive
[4]
  Potency: inactive
[5]
  outcome: inactive
[6]
  Z-AUC: 1.17 (inactive)
[6]; [9]
  Z-AUC: 0.458
[6]; measured here: PEO4 Z-AUC
  Z-AUC: 0.548
[7]; [10]
  z-score: -0.701
[7]; [11]
  z-score: 0.851
[7]; [12]
  z-score: 0.709

## CN1C(=O)COc2c(C(=O)NC3CN4CCC3CC4)cc(Cl)cc21 (stereo unspecified)
[2]
  Potency: inactive
[3]
  outcome: inactive
[6]
  Z-AUC: -0.165 (inactive)
[6]; [9]
  Z-AUC: -0.0882
[6]; measured here: PEO4 Z-AUC
  Z-AUC: 0.485
[8]; parasite line A
  activity, negative = inhibition: 7.89% (inactive)
[8]; parasite line B
  activity, negative = inhibition: 7.46% (inactive)
3D7
  Potency: inactive
AA1029
  Potency: inactive
AS120
  Potency: inactive
ATS189
  Potency: inactive
ATS95
  Potency: inactive
C2A
  Potency: inactive

## C=CCc1ccc(O)c(OC)c1
[1]
  outcome: inactive

## C[C@]12CCC(=O)C=C1CC[C@@H]1[C@H]3CC[C@](C)(O)[C@@]3(C)CC[C@@H]12
[2]
  Potency: 38.2 µM (active)
[4]
  Potency: 42.9 µM (active)

## NNC(=O)c1ccncc1
[1]
  outcome: inactive

## CCCCCCCCCCCCCCCC(=O)O
[1]
  outcome: inactive

## CN1C(=O)CCS(=O)(=O)C1c1ccc(Cl)cc1 (stereo unspecified)
[3]
  outcome: inactive
[5]
  outcome: inactive
[6]
  Z-AUC: 1.64 (inactive)
[6]; [9]
  Z-AUC: 1.76
[6]; measured here: PEO4 Z-AUC
  Z-AUC: 1.36
[7]; [10]
  z-score: 0.949
[7]; [11]
  z-score: 0.189
[7]; [12]
  z-score: 0.774
[8]; parasite line A
  activity, negative = inhibition: -12.8% (inactive)
[8]; parasite line B
  activity, negative = inhibition: -22.5% (inactive)
3D7
  Potency: inactive
7G8
  Potency: inactive
AA1029
  Potency: inactive
AS120
  Potency: inactive
ATS189
  Potency: inactive
ATS95
  Potency: inactive
C2A
  Potency: inactive

## Cc1ccc(C(C)C)c(O)c1
[1]
  outcome: inactive

## CC(C)c1cccc(C(C)C)c1O
[2]
  Potency: inactive
[3]
  outcome: inactive
[4]
  Potency: inactive
[5]
  outcome: inactive
[6]
  Z-AUC: 0.183 (inactive)
[6]; [9]
  Z-AUC: 0.696
[6]; measured here: PEO4 Z-AUC
  Z-AUC: 0.584
[7]; [10]
  z-score: -1.1
[7]; [11]
  z-score: 0.663
[7]; [12]
  z-score: 0.666
[8]; parasite line A
  activity, negative = inhibition: 13.6% (inactive)
[8]; parasite line B
  activity, negative = inhibition: 4.13% (inactive)
3D7
  Potency: inactive
7G8
  Potency: inactive
AA1029
  Potency: inactive
AS120
  Potency: inactive
ATS189
  Potency: inactive
ATS95
  Potency: inactive
C2A
  Potency: inactive

## O=C(O)c1cc(O)c(O)c(O)c1
[1]
  outcome: inactive

## O=C(O)c1cccnc1
[1]
  outcome: inactive

## CC(C)=CCC[C@@](C)(O)[C@H]1CC=C(C)CC1
[1]
  outcome: inactive

## NC(=O)c1cnccn1
[1]
  outcome: inactive

## NC(=O)NC1NC(=O)NC1=O (stereo unspecified)
[1]
  outcome: inactive

## C[C@](O)(CS(=O)(=O)c1ccc(F)cc1)C(=O)Nc1ccc(C#N)c(C(F)(F)F)c1
[2]
  Potency: inactive
[4]
  Potency: inactive
[6]
  Z-AUC: 0.83 (inactive)
[6]; [9]
  Z-AUC: 0.549
[6]; measured here: PEO4 Z-AUC
  Z-AUC: 0.67
3D7
  Potency: inactive
AA1029
  Potency: inactive
AS120
  Potency: inactive
ATS189
  Potency: inactive
ATS95
  Potency: inactive
C2A
  Potency: inactive

## CCC1(c2ccc(N)cc2)CCC(=O)NC1=O (stereo unspecified)
[2]
  Potency: inactive
[3]
  outcome: inactive
[5]
  outcome: inactive
[6]
  Z-AUC: 1.39 (inactive)
[6]; [9]
  Z-AUC: 0.942
[6]; measured here: PEO4 Z-AUC
  Z-AUC: 1.02

## O=C(O)CCCc1ccc(N(CCCl)CCCl)cc1
[3]
  outcome: inactive
[4]
  Potency: inactive
[6]
  Z-AUC: 0.915 (inactive)
[6]; [9]
  Z-AUC: 0.822
[6]; measured here: PEO4 Z-AUC
  Z-AUC: 1.2
[8]; parasite line A
  activity, negative = inhibition: -9.59% (inactive)
[8]; parasite line B
  activity, negative = inhibition: 1.97% (inactive)
3D7
  Potency: inactive
AA1029
  Potency: inactive
AS120
  Potency: inactive
ATS189
  Potency: inactive
ATS95
  Potency: inactive
C2A
  Potency: inactive

## C[C@]12CC[C@H]3[C@@H](CC[C@@]45O[C@H]4C(O)=C(C#N)C[C@]35C)[C@H]1CC[C@H]2O
[2]
  Potency: inactive
[3]
  outcome: inactive
[4]
  Potency: inactive
[5]
  outcome: inactive

## C[C@]12Cc3cn[nH]c3C[C@@H]1CC[C@@H]1[C@@H]2CC[C@@]2(C)[C@H]1CC[C@]2(C)O
[6]
  Z-AUC: 1.25 (inactive)
[6]; [9]
  Z-AUC: 0.915
[6]; measured here: PEO4 Z-AUC
  Z-AUC: 1.64

## COc1cc(OC)c(OC)cc1C=O
[3]
  outcome: inactive
[4]
  Potency: inactive
[5]
  outcome: inactive
[7]; [10]
  z-score: 0.0222
[7]; [11]
  z-score: 0.514
[7]; [12]
  z-score: 0.092
